Common to all, as to conditions: mRNA level, 48 h; actives raise or lower the signal
Read-out in assay [1]: Cytochrome P450 7A1 (Homo sapiens) (UniProt P22680)
Nature of the assay: LTEA_HepaRG_CYP7A1: Life Technologies and Expression Analysis (LTEA) Assay for Cytochrome P450 7A1 (CYP7A1) using HepaRG (AID 2283496). Summed up:
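HepaRG cells plated 48 h, then switched to serum-free induction medium and exposed in duplicate for 48 h to 8-point half-log series from 100 uM in 0.5% DMSO. CYP7A1 mRNA by qRT-PCR (TaqMan), normalized to ACTB/GAPDH/POLR2A; bidirectional fit versus DMSO.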

Read-out in assay [2]: Glutathione S-Transferase (GSTA2), GSTA2 (gene 2939)
Put plainly: LTEA_HepaRG_GSTA2: Life Technologies and Expression Analysis (LTEA) Assay for Glutathione S-Transferase (GSTA2) using HepaRG (AID 2283497). Summed up: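 Human HepaRG cells, plated 48 h, then exposed in serum-free induction medium for 48 h to eight half-log concentrations up to 100 uM in 0.5% DMSO, duplicate. GSTA2 mRNA by qRT-PCR, normalized to ACTB/GAPDH/POLR2A; bidirectional fit versus DMSO.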

Read-out in assay [3]: Glutamate-cysteine ligase catalytic (GCLC), GCLC (gene 2729)
Nature of the assay: LTEA_HepaRG_GCLC: Life Technologies and Expression Analysis (LTEA) Assay for Glutamate-cysteine ligase catalytic (GCLC) using HepaRG (AID 2283498). An outline of the steps: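 Differentiated human HepaRG cells, plated 48 h then switched to serum-free induction medium, were exposed in duplicate for 48 h to 8 half-log concentrations topping at 100 uM in 0.5% DMSO. GCLC mRNA was quantified by qRT-PCR against ACTB, GAPDH and POLR2A.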

Read-out in assay [4]: growth arrest and DNA damage 45 (GADD45G), GADD45G (gene 10912)
Nature of the assay: LTEA_HepaRG_GADD45G: Life Technologies and Expression Analysis (LTEA) Assay for growth arrest and DNA damage 45 (GADD45G) using HepaRG (AID 2283499). Summed up: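 Differentiated human HepaRG cells in serum-free induction medium were exposed for 48 h to 8 half-log concentrations up to 100 uM in 0.5% DMSO, in duplicate. GADD45G mRNA was measured by TaqMan qRT-PCR, normalised to ACTB, GAPDH and POLR2A, and fitted bidirectionally against DMSO.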

Read-out in assay [5]: Glutamate-cysteine ligase regulatory (GCLM), GCLM (gene 2730)
Put plainly: LTEA_HepaRG_GCLM: Life Technologies and Expression Analysis (LTEA) Assay for Glutamate-cysteine ligase regulatory (GCLM) using HepaRG (AID 2283500). Summed up: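 Differentiated HepaRG cells exposed 48 h in serum-free induction medium to eight half-log concentrations up to 100 uM (0.5% DMSO). GCLM mRNA by TaqMan qRT-PCR, normalized to ACTB, GAPDH and POLR2A; bidirectional fit versus DMSO.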

Read-out in assay [6]: Glutathione S-transferase M3 (GSTM3), GSTM3 (gene 2947)
Nature of the assay: LTEA_HepaRG_GSTM3: Life Technologies and Expression Analysis (LTEA) Assay for Glutathione S-transferase M3 (GSTM3) using HepaRG (AID 2283501). An outline of the steps: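 Differentiated HepaRG cells in serum-free induction medium were exposed in duplicate for 48 h to 8 half-log concentrations up to 100 uM in 0.5% DMSO. GSTM3 mRNA was measured by TaqMan qRT-PCR, normalized to ACTB/GAPDH/POLR2A, and fitted bidirectionally versus DMSO.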

Read-out in assay [7]: Heat shock 70 kDa protein 1 (HSPA1A), gene 3303
Put plainly: LTEA_HepaRG_HSPA1A: Life Technologies and Expression Analysis (LTEA) Assay for Heat shock 70 kDa protein 1 (HSPA1A) using HepaRG (AID 2283502). An outline of the steps: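 Human HepaRG cells in serum-free induction medium were exposed in duplicate for 48 h to 8 half-log concentrations, highest 100 uM, in 0.5% DMSO. HSPA1A mRNA read by TaqMan qRT-PCR, normalized to ACTB, GAPDH, POLR2A, fitted bidirectionally against DMSO.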

Read-out in assay [8]: Hypoxia-inducible factor 1-alpha (Homo sapiens) (UniProt Q16665)
Nature of the assay: LTEA_HepaRG_HIF1A: Life Technologies and Expression Analysis (LTEA) Assay for Hypoxia-inducible factor 1 (HIF1A) Trancription factor using HepaRG (AID 2283503). An outline of the steps: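 Differentiated HepaRG cells in serum-free induction medium exposed 48 h, in duplicate, to 8-point half-log series from 100 uM in 0.5% DMSO. HIF1A mRNA measured by TaqMan qRT-PCR, normalized to ACTB/GAPDH/POLR2A, fitted bidirectionally versus DMSO.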

Read-out in assay [9]: 3-Hydroxy-3-Methylglutaryl-CoA Synthase 2 (HMGCS2), HMGCS2 (gene 3158)
Nature of the assay: LTEA_HepaRG_HMGCS2: Life Technologies and Expression Analysis (LTEA) Assay for 3-Hydroxy-3-Methylglutaryl-CoA Synthase 2 (HMGCS2) using HepaRG (AID 2283504). Summed up: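 Differentiated human HepaRG cells were exposed in duplicate for 48 h in serum-free induction medium to eight concentrations (top 100 uM, half-log steps, 0.5% DMSO). HMGCS2 mRNA was quantified by TaqMan qRT-PCR, normalised to ACTB, GAPDH and POLR2A, then fitted bidirectionally against DMSO.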

Read-out in the next assay: HGF (gene 3082)
Nature of the assay: LTEA_HepaRG_HGF: Life Technologies and Expression Analysis (LTEA) Assay for Hepatocyte Growth Facto (HGF) using HepaRG (AID 2283505). An outline of the steps: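 Differentiated human HepaRG cells in serum-free induction medium were exposed in duplicate for 48 h to eight concentrations (top 100 uM, half-log steps, 0.5% DMSO). HGF mRNA was quantified by qRT-PCR, normalized to ACTB, GAPDH and POLR2A.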

Read-out in assay [10]: Insulin Like Growth Factor 1 (IGF1), IGF1 (gene 3479)
Nature of the assay: LTEA_HepaRG_IGF1: Life Technologies and Expression Analysis (LTEA) Assay for Insulin Like Growth Factor 1 (IGF1) using HepaRG (AID 2283506). Summed up:
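Differentiated HepaRG cells in serum-free induction medium, exposed 48 h in duplicate to 8 half-log concentrations up to 100 uM in 0.5% DMSO. IGF1 mRNA by Fluidigm qRT-PCR, normalised to ACTB, GAPDH and POLR2A.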

Read-out in assay [11]: Intercellular Adhesion Molecule 1 (ICAM1), ICAM1 (gene 3383)
Put plainly: LTEA_HepaRG_ICAM1: Life Technologies and Expression Analysis (LTEA) Assay for Intercellular Adhesion Molecule 1 (ICAM1) using HepaRG (AID 2283507). Summed up: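 Differentiated HepaRG cells in serum-free induction medium were exposed in duplicate for 48 h to eight half-log concentrations up to 100 uM in 0.5% DMSO. Transcript levels were measured by qRT-PCR normalized to ACTB, GAPDH and POLR2A; bidirectional fits relative to DMSO.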

Read-out in assay [12]: Insulin-like growth factor-binding protein 1 (IGFBP1), IGFBP1 (gene 3484)
Put plainly: LTEA_HepaRG_IGFBP1: Life Technologies and Expression Analysis (LTEA) Assay for Insulin-like growth factor-binding protein 1 (IGFBP1) using HepaRG (AID 2283508). An outline of the steps: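 Differentiated human HepaRG cells in serum-free induction medium were exposed in duplicate for 48 h to eight concentrations, top 100 uM with half-log dilutions, in 0.5% DMSO. Transcript levels came from qRT-PCR normalised to ACTB, GAPDH and POLR2A, fitted bidirectionally against DMSO.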

Read-out in assay [13]: Interleukin 6 (IL6), IL6 (gene 3569)
Nature of the assay: LTEA_HepaRG_IL6: Life Technologies and Expression Analysis (LTEA) Assay for Interleukin 6 (IL6) using HepaRG (AID 2283509). Summed up:
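Differentiated human HepaRG cells, plated 48 h then switched to serum-free induction medium, were exposed in duplicate for 48 h to eight half-log concentrations up to 100 uM in 0.5% DMSO. IL6 mRNA measured by qRT-PCR, normalized to ACTB/GAPDH/POLR2A.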

Read-out in assay [14]: Interleukin 6 Receptor (IL6R), IL6R (gene 3570)
Nature of the assay: LTEA_HepaRG_IL6R: Life Technologies and Expression Analysis (LTEA) Assay for Interleukin 6 Receptor (IL6R) using HepaRG (AID 2283510). An outline of the steps:
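Differentiated HepaRG cells, plated 48 h, then exposed in duplicate for 48 h in serum-free induction medium to 8 half-log concentrations (top 100 uM, 0.5% DMSO). IL6R mRNA measured by TaqMan qRT-PCR, normalized to ACTB/GAPDH/POLR2A; bidirectional fit vs DMSO.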

Read-out in assay [15]: Potassium channel subfamily K member 1 (KCNK1), KCNK1 (gene 3775)
Put plainly: LTEA_HepaRG_KCNK1: Life Technologies and Expression Analysis (LTEA) Assay for Potassium channel subfamily K member 1 (KCNK1) using HepaRG (AID 2283511). An outline of the steps:
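Differentiated human HepaRG cells in serum-free induction medium were exposed in duplicate for 48 h to 8 half-log concentrations up to 100 uM in 0.5% DMSO. KCNK1 mRNA was measured by TaqMan qRT-PCR, normalized to ACTB, GAPDH and POLR2A, and fitted bidirectionally versus DMSO.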

Read-out in assay [16]: Keratin 19 (KRT19), KRT19 (gene 3880)
Nature of the assay: LTEA_HepaRG_KRT19: Life Technologies and Expression Analysis (LTEA) Assay for Keratin 19 (KRT19) using HepaRG (AID 2283512). Summed up: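 Differentiated human HepaRG cells, plated 48 h, were exposed in duplicate for 48 h in serum-free induction medium to eight half-log concentrations up to 100 uM in 0.5% DMSO. KRT19 mRNA was quantified by qRT-PCR, normalized to ACTB, GAPDH and POLR2A, and fitted bidirectionally versus DMSO.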

Read-out in assay [17]: JUN Transcription Factor, JUN (gene 3725)
Put plainly: LTEA_HepaRG_JUN: Life Technologies and Expression Analysis (LTEA) Assay for JUN Transcription Factor using HepaRG (AID 2283513). An outline of the steps:
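HepaRG cells, 48 h post-plating, exposed 48 h in serum-free induction medium to 8-point half-log series (top 100 uM, 0.5% DMSO), duplicate; mRNA by qRT-PCR (TaqMan, Fluidigm), normalized to ACTB/GAPDH/POLR2A; bidirectional fit vs DMSO.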

Read-out in assay [18]: Lipoprotein lipase (LPL), LPL (gene 4023)
Put plainly: LTEA_HepaRG_LPL: Life Technologies and Expression Analysis (LTEA) Assay for Lipoprotein lipase (LPL) using HepaRG (AID 2283515). Summed up: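 Differentiated human HepaRG cells in serum-free induction medium were exposed in duplicate for 48 h to eight half-log concentrations (top 100 uM) in 0.5% DMSO. LPL mRNA was quantified by TaqMan qRT-PCR, normalized to ACTB, GAPDH and POLR2A.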

Read-out in assay [19]: Lipase C (LIPC), LIPC (gene 3990)
Nature of the assay: LTEA_HepaRG_LIPC: Life Technologies and Expression Analysis (LTEA) Assay for Lipase C (LIPC) using HepaRG (AID 2283514). An outline of the steps:
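Differentiated human HepaRG cells in serum-free induction medium were exposed in duplicate for 48 h to eight concentrations (top 100 uM, half-log steps, 0.5% DMSO). LIPC mRNA was quantified by TaqMan qRT-PCR, normalized to ACTB, GAPDH and POLR2A, with bidirectional fitting versus DMSO.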

Molecules are shown by their SMILES. Activity calls are given as the source filed them. Rule for the calls: active = hit-call score of the fitted dose curve at least 0.9, where 1 is the maximum; inactive = score below 0.9.

Sequence of Hypoxia-inducible factor 1-alpha (Homo sapiens) (Q16665 whole entry, looked up): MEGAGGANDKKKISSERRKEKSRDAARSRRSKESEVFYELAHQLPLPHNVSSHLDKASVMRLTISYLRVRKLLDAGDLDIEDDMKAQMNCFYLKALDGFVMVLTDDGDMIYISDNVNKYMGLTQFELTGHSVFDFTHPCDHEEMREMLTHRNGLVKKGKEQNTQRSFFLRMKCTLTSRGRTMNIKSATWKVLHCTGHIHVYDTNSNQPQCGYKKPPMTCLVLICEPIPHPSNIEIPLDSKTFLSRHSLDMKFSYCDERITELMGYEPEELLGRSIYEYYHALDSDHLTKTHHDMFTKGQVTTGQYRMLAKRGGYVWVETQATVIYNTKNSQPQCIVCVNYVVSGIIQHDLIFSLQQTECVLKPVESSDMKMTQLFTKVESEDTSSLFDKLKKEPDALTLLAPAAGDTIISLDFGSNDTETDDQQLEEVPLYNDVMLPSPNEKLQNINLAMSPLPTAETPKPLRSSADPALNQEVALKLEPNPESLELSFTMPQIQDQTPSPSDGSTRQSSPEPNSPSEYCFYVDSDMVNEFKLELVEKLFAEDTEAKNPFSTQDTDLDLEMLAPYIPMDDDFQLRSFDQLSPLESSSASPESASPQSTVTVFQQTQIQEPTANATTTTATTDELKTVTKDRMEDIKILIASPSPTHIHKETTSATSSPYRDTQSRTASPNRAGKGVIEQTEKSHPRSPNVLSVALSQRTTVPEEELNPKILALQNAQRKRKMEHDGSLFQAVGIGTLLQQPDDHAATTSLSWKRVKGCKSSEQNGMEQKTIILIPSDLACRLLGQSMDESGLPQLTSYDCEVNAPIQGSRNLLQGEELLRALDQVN

Consider `CCCCSP(=O)(SCCCC)SCCCC`, for which the AC50 in assay [1] is 50 µM (active); in assay [9] it was 50 µM (active); in [10], 65.7 µM (active); in assay [12], 64.2 µM (active); in [16], 1.7 µM (active); in assay [18], 68.5 µM (active). In addition, the result in [2], in assay [3], in assay [4], in [5], in assay [6] and in assay [7] was inactive. The call (in assay [8]; with HGF (gene 3082); in [11]; in assay [13]; in assay [14]; in assay [15]) was inactive. Moreover, the outcome in assay [17] was inactive.
Turning to `CC1=NNC(=O)N(/N=C/c2cccnc2)C1`, the call in assay [1], in assay [2], in [3], in assay [4], in assay [5] and in [6] was inactive. Further, the compound was classed as inactive (in [7]; in [8]; in assay [9]; with HGF (gene 3082); in assay [10]; in assay [11]). The compound was called inactive in [12], in [13], in assay [14], in [15], in assay [16] and in assay [17]. In assay [18], the call was inactive.
`COP(=O)(OC)OC(Br)C(Cl)(Cl)Br` (configuration not stated): the result in [1], in assay [2], in [4], in [5], in assay [6] and in [7] was inactive. In addition, the call (in assay [8]; in assay [9]; with HGF (gene 3082); in assay [10]; in [11]; in assay [12]) was inactive. Also, the outcome in assay [14], in [15], in assay [16], in assay [17], in assay [19] and in assay [18] was inactive. The AC50 in assay [13] is 50 µM (active).

Source of the values: PubChem BioAssay (EPA / NIEHS).
